Records with an inconclusive call do not appear. The source made the active and inactive calls. How the source made its calls: active means hit-call score of the fitted dose curve at least 0.9, where 1 is the maximum; inconclusive means response in the unintended direction; inactive means score below 0.9.

Usually AC50 stands for the midpoint of the concentration-response curve, whichever way the signal moves.

Assay [1] deals with Protein deacetylase HDAC6 (Homo sapiens) (UniProt Q9UBN7). Nature of the assay: NVS_ENZ_hHDAC6: NovaScreen (NVS) Enzymatic Assay for human Histone Deacetylase 6 (HDAC6) (AID 2283164). The method, boiled down:
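Recombinant human HDAC6 with fluorescent substrate, 1 h; product separated from substrate by electrophoretic mobility shift. Primary screen in duplicate at 25 uM; actives retested singly in concentration-response up to 50 uM, fitted relative to DMSO.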

The target in assay [2] is Glycogen synthase kinase-3 beta (Homo sapiens) (UniProt P49841). Nature of the assay: NVS_ENZ_hGSK3b: NovaScreen (NVS) Enzymatic Assay for human Glycogen Synthase Kinase-3 beta (GSK3b) (AID 2283165). The method in brief:
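Recombinant enzyme with specific fluorescent substrate, 1 h, product separated by electrophoretic mobility shift. Primary duplicate screen at 25 uM; actives (e.g. 30% inhibition) followed in singleton concentration-response to 50 uM. Signal loss fitted versus DMSO.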

For assay [3], the target named is human MAP Kinase-Activated Protein Kinase 2 (MAPKAPK2), MAPKAPK2 (gene 9261) (UniProt P49137). Nature of the assay: NVS_ENZ_hMAPKAPK2: NovaScreen (NVS) Enzymatic Assay for human MAP Kinase-Activated Protein Kinase 2 (MAPKAPK2) (AID 2283178). The method in brief: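 Cell-free recombinant human MAPKAPK2 activity measured by fluorescence with electrophoretic mobility shift separation of substrate and product, 1 hr after dosing. Loss of signal versus DMSO; primary screen at 25 uM, concentration-response up to 50 uM.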
Chain of human MAP Kinase-Activated Protein Kinase 2 (MAPKAPK2), MAPKAPK2 (gene 9261) (P49137 whole entry, looked up): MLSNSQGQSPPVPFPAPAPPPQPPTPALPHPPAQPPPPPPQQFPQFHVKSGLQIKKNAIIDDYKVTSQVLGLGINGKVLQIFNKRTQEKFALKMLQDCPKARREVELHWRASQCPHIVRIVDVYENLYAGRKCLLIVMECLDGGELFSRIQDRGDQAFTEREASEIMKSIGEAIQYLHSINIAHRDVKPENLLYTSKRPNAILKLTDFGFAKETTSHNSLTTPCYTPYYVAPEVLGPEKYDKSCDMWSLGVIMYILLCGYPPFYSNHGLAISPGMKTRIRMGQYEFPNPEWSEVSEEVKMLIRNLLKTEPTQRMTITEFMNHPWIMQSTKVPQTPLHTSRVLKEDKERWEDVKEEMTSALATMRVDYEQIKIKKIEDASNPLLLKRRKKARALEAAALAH

For assay [4], the target named is human Matrix Metalloproteinase-7 (MMP7), MMP7 (gene 4316) (UniProt P09237). Nature of the assay: NVS_ENZ_hMMP7: NovaScreen (NVS) Enzymatic Assay for human Matrix Metalloproteinase-7 (MMP7) (AID 2283183). The method in brief: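 Cell-free fluorescence enzymatic assay read 1 h after compound addition, activity loss analyzed against DMSO. Primary duplicate testing at 25 uM; compounds meeting threshold rerun in singleton concentration-response up to 50 uM.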
Chain of human Matrix Metalloproteinase-7 (MMP7), MMP7 (gene 4316) (P09237 whole entry, looked up): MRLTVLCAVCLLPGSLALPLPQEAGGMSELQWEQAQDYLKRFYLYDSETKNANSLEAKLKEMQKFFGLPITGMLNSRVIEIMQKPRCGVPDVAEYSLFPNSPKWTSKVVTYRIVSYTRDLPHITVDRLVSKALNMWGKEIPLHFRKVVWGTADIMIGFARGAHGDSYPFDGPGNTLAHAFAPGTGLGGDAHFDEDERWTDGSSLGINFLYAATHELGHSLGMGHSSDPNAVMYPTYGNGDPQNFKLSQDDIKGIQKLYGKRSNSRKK

The target of assay [5] is human Insulin Receptor (InsR), INSR (gene 3643) (UniProt P06213). Put plainly: NVS_ENZ_hInsR: NovaScreen (NVS) Enzymatic Assay for human Insulin Receptor (InsR) (AID 2283168). The method, boiled down:
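Fluorescent substrate phosphorylation by recombinant kinase, product resolved by electrophoretic mobility shift, read 1 h after dosing. Screened in duplicate at 25 uM; hits (e.g., 30% inhibition) run in concentration-response to 50 uM; DMSO as baseline.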

Assay [6] deals with human Fibroblast Growth Factor Receptor 1 (FGFR1), FGFR1 (gene 2260) (UniProt P11362). Nature of the assay: NVS_ENZ_hFGFR1: NovaScreen (NVS) Enzymatic Assay for human Fibroblast Growth Factor Receptor 1 (FGFR1) (AID 2283159).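 On AC50: hits lower the signal so potencies describe inhibitors of the kinase.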 The method, boiled down: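 Cell-free recombinant kinase with fluorescent substrate, product separated by electrophoretic mobility shift; read 1 hour after dosing, loss of signal relative to DMSO. Initial screen in duplicate at 25 uM, actives followed in concentration series.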
Chain of human Fibroblast Growth Factor Receptor 1 (FGFR1), FGFR1 (gene 2260) (P11362 whole entry, looked up): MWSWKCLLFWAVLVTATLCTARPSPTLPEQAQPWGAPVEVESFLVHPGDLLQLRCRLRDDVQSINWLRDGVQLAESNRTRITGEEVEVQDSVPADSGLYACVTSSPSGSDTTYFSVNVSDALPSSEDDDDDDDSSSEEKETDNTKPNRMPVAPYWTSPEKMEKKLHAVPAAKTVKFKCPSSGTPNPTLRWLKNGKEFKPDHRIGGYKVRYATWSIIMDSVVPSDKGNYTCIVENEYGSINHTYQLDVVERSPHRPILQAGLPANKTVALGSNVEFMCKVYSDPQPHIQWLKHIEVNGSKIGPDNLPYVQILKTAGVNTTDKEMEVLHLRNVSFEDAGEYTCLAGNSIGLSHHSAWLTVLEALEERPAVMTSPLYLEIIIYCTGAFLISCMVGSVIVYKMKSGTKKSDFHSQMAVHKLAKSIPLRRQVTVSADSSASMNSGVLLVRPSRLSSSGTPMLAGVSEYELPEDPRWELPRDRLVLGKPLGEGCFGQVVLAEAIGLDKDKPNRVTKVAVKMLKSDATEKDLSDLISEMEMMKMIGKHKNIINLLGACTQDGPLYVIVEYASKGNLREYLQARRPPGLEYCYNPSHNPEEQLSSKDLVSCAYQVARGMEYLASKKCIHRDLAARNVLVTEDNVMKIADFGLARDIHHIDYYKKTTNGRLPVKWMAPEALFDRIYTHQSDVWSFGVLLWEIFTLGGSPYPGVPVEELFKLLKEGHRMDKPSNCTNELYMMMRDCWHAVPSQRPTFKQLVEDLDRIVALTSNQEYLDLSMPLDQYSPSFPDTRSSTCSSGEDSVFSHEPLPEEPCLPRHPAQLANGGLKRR

In assay [7] the target is human Matrix Metalloproteinase-3 (MMP3), MMP3 (gene 4314) (UniProt P08254). Put plainly: NVS_ENZ_hMMP3: NovaScreen (NVS) Enzymatic Assay for human Matrix Metalloproteinase-3 (MMP3) (AID 2283185). The method, boiled down: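 Cell-free recombinant human MMP3 activity, fluorescence intensity read 1 h after dosing. Primary screen duplicate at 25 uM, actives retested in concentration series; loss of signal vs DMSO baseline.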
Chain of human Matrix Metalloproteinase-3 (MMP3), MMP3 (gene 4314) (P08254 whole entry, looked up): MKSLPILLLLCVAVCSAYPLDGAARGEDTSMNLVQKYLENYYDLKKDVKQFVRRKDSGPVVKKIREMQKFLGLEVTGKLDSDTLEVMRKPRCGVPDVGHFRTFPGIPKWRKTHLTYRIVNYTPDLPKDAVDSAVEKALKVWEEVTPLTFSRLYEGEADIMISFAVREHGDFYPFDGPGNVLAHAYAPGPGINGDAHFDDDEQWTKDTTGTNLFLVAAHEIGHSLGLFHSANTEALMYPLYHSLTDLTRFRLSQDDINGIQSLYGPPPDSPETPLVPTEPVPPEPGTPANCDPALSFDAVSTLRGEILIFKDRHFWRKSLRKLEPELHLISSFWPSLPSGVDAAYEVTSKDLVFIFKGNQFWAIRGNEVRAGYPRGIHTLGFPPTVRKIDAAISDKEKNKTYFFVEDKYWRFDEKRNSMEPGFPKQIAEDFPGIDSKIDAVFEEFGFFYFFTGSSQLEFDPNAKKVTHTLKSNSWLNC

Assay [8] addresses Mitogen-activated protein kinase 3 (Homo sapiens) (UniProt P27361). Put plainly: NVS_ENZ_hMAPK3: NovaScreen (NVS) Enzymatic Assay for human Mitogen-Activated Protein Kinase 3 (MAPK 3) (AID 2283177). The method in brief: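 Cell-free enzymatic assay with recombinant protein and specific substrate; fluorescence and electrophoretic mobility shift read-out 1 h after dosing. Primary screen duplicate at 25 uM; actives then run in concentration-response up to 50 uM, loss of signal versus DMSO.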

Assay [9] has as its target human FYN Proto-Oncogene, Src family Tyrosine Kinase (Fyn), FYN (gene 2534) (UniProt P06241). Put plainly: NVS_ENZ_hFyn: NovaScreen (NVS) Enzymatic Assay for human FYN Proto-Oncogene, Src family Tyrosine Kinase (Fyn) (AID 2283161). The method in brief:
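Recombinant enzyme with fluorescent substrate, product separated by electrophoretic mobility shift; read 1 h after dosing. Duplicate 25 uM single-point screen, actives retested in concentration series; loss of signal vs DMSO.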

In assay [10] the target is human IkappaB Kinase alpha (IKKa), CHUK (gene 1147) (UniProt O15111). Put plainly: NVS_ENZ_hIKKa: NovaScreen (NVS) Enzymatic Assay for human IkappaB Kinase alpha (IKKa) (AID 2283167). The method in brief:
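Cell-free recombinant human IKKa with fluorescent substrate, product separated by electrophoretic mobility shift; read 1 hour after dosing. Primary screen duplicate at 25 uM, actives then concentration-response up to 50 uM; loss of signal relative to DMSO.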

The target of assay [11] is human MET Proto-Oncogene, Receptor Tyrosine Kinase (MET), MET (gene 4233) (UniProt P08581). Put plainly: NVS_ENZ_hMet: NovaScreen (NVS) Enzymatic Assay for human MET Proto-Oncogene, Receptor Tyrosine Kinase (MET) (AID 2283180). The method, boiled down:
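Cell-free MET kinase assay using recombinant protein and fluorescent substrate, with mobility-shift separation; read 1 h after dosing. Primary duplicate at 25 uM; actives in singleton concentration-response to 50 uM maximum. Signal loss versus DMSO.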

Assay [12] concerns the target Collagenase 3 (Homo sapiens) (UniProt P45452). Nature of the assay: NVS_ENZ_hMMP13: NovaScreen (NVS) Enzymatic Assay for human Matrix Metalloproteinase-13 (MMP13) (AID 2283182). The method in brief: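 Recombinant MMP13 cleaving fluorescent substrate, cell-free, measured 1 h after dosing. Primary duplicate screen at 25 uM; actives tested in concentration-response up to 50 uM; loss of signal relative to DMSO.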

Assay [13] addresses human Matrix Metalloproteinase-9 (MMP9), MMP9 (gene 4318) (UniProt P14780). Put plainly: NVS_ENZ_hMMP9: NovaScreen (NVS) Enzymatic Assay for human Matrix Metalloproteinase-9 (MMP9) (AID 2283190).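 Further: cell-free recombinant MMP9 protease activity read by fluorescent substrate signal; active means inhibition seen as loss of fluorescence signal versus DMSO.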 The method in brief:
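Cell-free fluorescence-intensity enzyme activity assay using extracted protein, read 1 h after dosing. Loss of signal versus DMSO baseline indicates inhibition; primary screen in duplicate at 25 uM, actives followed up in concentration series.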

Assay [14] concerns the target human Mitogen-Activated Protein Kinase 1 (MAPK 1), MAPK1 (gene 5594) (UniProt P28482). Nature of the assay: NVS_ENZ_hMAPK1: NovaScreen (NVS) Enzymatic Assay for human Mitogen-Activated Protein Kinase 1 (MAPK 1) (AID 2283175). The method in brief: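 Cell-free recombinant human MAPK1 enzymatic assay, fluorescence/electrophoretic mobility shift read at 1 h; loss of signal vs DMSO. Primary screen in duplicate at 25 uM; actives (e.g. ≥30% inhibition) run as concentration-response up to 50 uM.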

Assay [15] has as its target human Janus Kinase 2 (Jak2), JAK2 (gene 3717) (UniProt O60674). Put plainly: NVS_ENZ_hJak2: NovaScreen (NVS) Enzymatic Assay for human Janus Kinase 2 (Jak2) (AID 2283169). The method, boiled down: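 Cell-free recombinant human JAK2 enzyme activity assay, fluorescence/electrophoretic mobility shift read 1 h after dosing. Screened in duplicate at 25 uM, then concentration-response up to 50 uM; activity as signal loss relative to DMSO.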

Assay [16] deals with human p21 Activated Kinase 4 (PAK4), PAK4 (gene 10298) (UniProt O96013). Put plainly: NVS_ENZ_hPAK4: NovaScreen (NVS) Enzymatic Assay for human p21 Activated Kinase 4 (PAK4) (AID 2283189). The method in brief: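 Cell-free recombinant human PAK4 activity assay; fluorescent substrate and product separated by electrophoretic mobility shift, read 1 h after dosing. Initially tested in duplicate at 25 uM, relative to DMSO baseline.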

Assay [17] concerns the target Histone deacetylase 3 (Homo sapiens) (UniProt O15379). Put plainly: NVS_ENZ_hHDAC3: NovaScreen (NVS) Enzymatic Assay for human Histone Deacetylase 3 (HDAC3) (AID 2283163). The method, boiled down: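 Recombinant human HDAC3 with fluorescent substrate, 1 h after dosing; product separated from substrate by electrophoretic mobility shift and read by fluorescence. Primary screen at 25 uM in duplicate; actives (e.g. ≥30% inhibition) retested in concentration-response up to 50 uM.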

Chain of Mitogen-activated protein kinase 3 (Homo sapiens) (P27361 whole entry, looked up): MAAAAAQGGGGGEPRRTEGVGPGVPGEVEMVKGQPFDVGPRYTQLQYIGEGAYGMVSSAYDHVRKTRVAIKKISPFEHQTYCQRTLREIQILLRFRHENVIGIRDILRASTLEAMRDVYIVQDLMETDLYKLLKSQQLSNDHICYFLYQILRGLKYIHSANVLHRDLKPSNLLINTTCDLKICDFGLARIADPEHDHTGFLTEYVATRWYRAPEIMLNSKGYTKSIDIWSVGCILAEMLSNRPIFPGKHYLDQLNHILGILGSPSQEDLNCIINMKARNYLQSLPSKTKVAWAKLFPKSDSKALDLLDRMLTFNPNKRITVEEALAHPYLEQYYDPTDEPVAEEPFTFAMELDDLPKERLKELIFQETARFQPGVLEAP
Chain of human Matrix Metalloproteinase-9 (MMP9), MMP9 (gene 4318) (P14780 whole entry, looked up): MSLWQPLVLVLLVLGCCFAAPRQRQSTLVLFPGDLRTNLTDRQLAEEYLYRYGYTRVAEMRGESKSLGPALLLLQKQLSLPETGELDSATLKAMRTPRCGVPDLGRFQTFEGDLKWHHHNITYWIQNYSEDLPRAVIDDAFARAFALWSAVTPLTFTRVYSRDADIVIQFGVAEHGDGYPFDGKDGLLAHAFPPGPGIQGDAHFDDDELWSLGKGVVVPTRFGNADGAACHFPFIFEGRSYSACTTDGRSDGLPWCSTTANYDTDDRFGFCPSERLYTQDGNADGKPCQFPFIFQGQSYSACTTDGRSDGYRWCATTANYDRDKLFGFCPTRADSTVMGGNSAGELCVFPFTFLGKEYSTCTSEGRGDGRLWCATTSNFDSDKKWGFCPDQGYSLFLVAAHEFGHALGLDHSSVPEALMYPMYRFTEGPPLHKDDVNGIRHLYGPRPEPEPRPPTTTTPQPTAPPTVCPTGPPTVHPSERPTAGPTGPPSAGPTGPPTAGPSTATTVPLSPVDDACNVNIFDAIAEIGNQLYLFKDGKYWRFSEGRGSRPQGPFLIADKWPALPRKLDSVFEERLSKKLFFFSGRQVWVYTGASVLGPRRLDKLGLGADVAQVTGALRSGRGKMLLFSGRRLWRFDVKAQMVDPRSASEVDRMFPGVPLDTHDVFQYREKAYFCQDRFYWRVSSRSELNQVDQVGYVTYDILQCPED
Chain of human MET Proto-Oncogene, Receptor Tyrosine Kinase (MET), MET (gene 4233) (P08581 whole entry, looked up): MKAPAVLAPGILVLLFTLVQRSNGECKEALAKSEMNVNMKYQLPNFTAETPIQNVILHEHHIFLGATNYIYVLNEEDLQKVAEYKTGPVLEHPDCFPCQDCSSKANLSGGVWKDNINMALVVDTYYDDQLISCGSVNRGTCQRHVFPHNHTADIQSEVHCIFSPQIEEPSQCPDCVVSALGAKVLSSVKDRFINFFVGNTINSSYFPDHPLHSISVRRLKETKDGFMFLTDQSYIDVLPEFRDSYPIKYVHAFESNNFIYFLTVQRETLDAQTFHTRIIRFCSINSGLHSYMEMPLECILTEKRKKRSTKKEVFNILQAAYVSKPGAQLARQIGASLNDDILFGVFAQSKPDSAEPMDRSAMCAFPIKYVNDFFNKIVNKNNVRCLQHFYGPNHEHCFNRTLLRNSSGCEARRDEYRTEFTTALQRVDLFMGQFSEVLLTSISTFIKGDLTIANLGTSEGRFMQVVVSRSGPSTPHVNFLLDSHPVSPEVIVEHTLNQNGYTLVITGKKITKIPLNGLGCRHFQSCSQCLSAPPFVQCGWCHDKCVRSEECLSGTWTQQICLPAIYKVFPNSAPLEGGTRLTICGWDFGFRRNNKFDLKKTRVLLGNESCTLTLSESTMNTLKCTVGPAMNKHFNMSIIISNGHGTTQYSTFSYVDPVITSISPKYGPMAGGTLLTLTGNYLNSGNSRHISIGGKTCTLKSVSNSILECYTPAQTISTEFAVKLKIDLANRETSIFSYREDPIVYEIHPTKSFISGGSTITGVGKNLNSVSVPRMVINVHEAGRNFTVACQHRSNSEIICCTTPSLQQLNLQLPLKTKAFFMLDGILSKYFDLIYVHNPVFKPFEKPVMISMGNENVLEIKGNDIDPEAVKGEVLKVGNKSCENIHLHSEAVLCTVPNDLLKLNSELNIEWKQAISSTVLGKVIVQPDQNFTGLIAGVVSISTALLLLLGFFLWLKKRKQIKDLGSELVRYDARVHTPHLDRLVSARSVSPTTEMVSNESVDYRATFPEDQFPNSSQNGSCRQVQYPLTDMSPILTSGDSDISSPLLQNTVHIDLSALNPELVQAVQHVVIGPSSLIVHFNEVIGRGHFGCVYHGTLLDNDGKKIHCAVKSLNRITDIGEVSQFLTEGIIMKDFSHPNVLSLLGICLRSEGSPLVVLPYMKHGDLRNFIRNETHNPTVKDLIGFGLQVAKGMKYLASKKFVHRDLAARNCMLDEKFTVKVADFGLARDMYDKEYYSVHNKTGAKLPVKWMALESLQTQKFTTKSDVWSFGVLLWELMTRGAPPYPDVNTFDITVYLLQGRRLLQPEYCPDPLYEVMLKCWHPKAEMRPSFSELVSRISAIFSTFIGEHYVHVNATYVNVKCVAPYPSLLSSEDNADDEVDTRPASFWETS
Chain of human FYN Proto-Oncogene, Src family Tyrosine Kinase (Fyn), FYN (gene 2534) (P06241 whole entry, looked up): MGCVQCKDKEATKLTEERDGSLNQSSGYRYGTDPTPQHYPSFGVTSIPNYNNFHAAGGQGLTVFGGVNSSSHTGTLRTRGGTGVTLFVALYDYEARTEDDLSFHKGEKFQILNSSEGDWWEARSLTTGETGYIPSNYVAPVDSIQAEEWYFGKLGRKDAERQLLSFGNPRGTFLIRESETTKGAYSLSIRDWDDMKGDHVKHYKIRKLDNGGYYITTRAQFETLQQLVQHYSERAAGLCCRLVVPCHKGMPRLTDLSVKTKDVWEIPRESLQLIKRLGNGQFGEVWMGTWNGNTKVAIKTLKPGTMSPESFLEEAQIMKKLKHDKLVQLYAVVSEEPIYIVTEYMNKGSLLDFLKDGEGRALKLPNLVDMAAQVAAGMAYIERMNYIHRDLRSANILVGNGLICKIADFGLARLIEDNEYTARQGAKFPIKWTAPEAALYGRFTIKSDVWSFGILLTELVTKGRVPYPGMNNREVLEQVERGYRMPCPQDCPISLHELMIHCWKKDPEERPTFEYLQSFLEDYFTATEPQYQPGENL

For `N#CSCSC#N`, in [1], the AC50 was 3.68 µM (active). Moreover, the compound was called inactive in assay [2], in assay [3] and in assay [4].
For `CCOP(=S)(OCC)Oc1cc(C)nc(C(C)C)n1`, the call in assay [1] and in assay [4] was inactive.
Take `CCC(=NOC/C=C/Cl)C1=C(O)CC(C2CCOCC2)CC1=O` (stereo unspecified): the result in assay [5] was inactive.
As to `C[N+]1(C)CCCCC1`, the compound was classed as inactive in [6].
As to `CCOP(=S)(OCC)OC(Cl)C(Cl)(Cl)Cl` (stereo unspecified), in [7], the compound was called inactive.
For the compound `CC(C1CC1)C(O)(Cn1cncn1)c1ccc(Cl)cc1` (stereo unspecified), the compound was called inactive in assay [8].
In the case of `C#CC(C)(C)NC(=O)c1cc(Cl)cc(Cl)c1`, in assay [7], the compound was classed as inactive.
As to `S=C1NCCN1`, the result in [9], in assay [10], in assay [8], in [3], in assay [11] and in assay [12] was inactive. Also, the compound was called inactive in assay [4], in assay [7] and in assay [13].
In the case of `C=C(C)[C@H]1Cc2c(ccc3c2O[C@@H]2COc4cc(OC)c(OC)cc4[C@@H]2C3=O)O1`, the call in assay [14] was inactive.
`CC(C)[C@H](C(=O)O[C@H](C#N)c1cccc(Oc2ccccc2)c1)c1ccc(Cl)cc1`: the call in [9] was inactive. Further, the AC50 in [12] was 13 µM (active).
As to `CC[C@H](C)[C@H]1O[C@]2(C=C[C@@H]1C)C[C@@H]1C[C@@H](C/C=C(\C)[C@@H](O[C@H]3C[C@H](OC)[C@@H](O[C@H]4C[C@H](OC)[C@@H](NC)[C@H](C)O4)[C@H](C)O3)[C@@H](C)/C=C/C=C3\CO[C@@H]4[C@H](O)C(C)=C[C@@H](C(=O)O1)[C@]34O)O2`, the AC50 in assay [6] was 16.5 µM (active); in [15] it was 15.4 µM (active). Further, the compound was classed as inactive in [11], in assay [16] and in assay [13].
With `Cc1cc(C2CC2)nc(Nc2ccccc2)n1`, the compound was called inactive in assay [15] and in assay [7].
Regarding `CNc1cnn(-c2cccc(C(F)(F)F)c2)c(=O)c1Cl`, in assay [17], the outcome was inactive.

These data come from PubChem BioAssay (EPA / NIEHS).
